Source: PubChem BioAssay (NCI)
Compounds without any hit were thinned out: in the full panel of roughly 79,000, 15% have a hit. Values without a mark were called inactive. Active and inactive are the calls of the source. No stated cut-off is given here; in the data, active means growth inhibition above about 70%; inactive means the rest. Where a SMILES comes first, the peptide text is derived from it. [ ]: non-standard residue; d: D form. The star is where a group is joined. Ac5c = NC1(C(=O)O)CCCC1; Cbz = O=C(OCc1ccccc1)*

Legend:
[1] = NCI Yeast Anticancer Drug Screen. Data for the rad50 strain (AID 155);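 further: 0% = growth of vehicle-only cultures of the same strain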; conditions: S. cerevisiae rad50 strain growth inhibition; at 50.0 µM; active compounds read high
How it was run: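 Inhibition values express reduced yeast growth in compound-treated cultures relative to vehicle-treated controls.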

[2] = NCI Yeast Anticancer Drug Screen. Data for the mec2-1 strain (AID 157); conditions: S. cerevisiae mec2-1 strain, at 50.0 µM, active compounds read high
How it was run: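 Growth inhibition is read against vehicle-treated controls after compound exposure of the mec2-1 yeast strain, which is defective in DNA damage repair or cell cycle control.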

[3] = NCI Yeast Anticancer Drug Screen. Data for the sgs1 mgt1 strain (AID 161);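 further: 0% = growth of cultures given vehicle only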; conditions: S. cerevisiae sgs1 mgt1 strain, at 50.0 µM, active compounds read high
How it was run: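 Percent growth inhibition was derived by comparing compound-exposed mutant yeast with vehicle-exposed cultures. The strain carries alterations in DNA damage repair.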

[4] = NCI Yeast Anticancer Drug Screen. Data for the cln2 rad14 strain (AID 165);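 further: 0% = growth equal to vehicle treated cultures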; conditions: S. cerevisiae cln2 rad14 strain, at 50.0 µM, active compounds read high
How it was run: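 Growth inhibition, relative to vehicle-treated controls, is the read-out. The test organism is a yeast strain with defined genetic alterations, cln2 rad14.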

[5] = NCI Yeast Anticancer Drug Screen. Data for the bub3 strain (AID 167); conditions: S. cerevisiae bub3 mutant strain, at 50.0 µM, active compounds read high
How it was run: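 Steps: expose the mutant yeast strain to compound; grow alongside vehicle-treated cultures; measure growth; express inhibition against the vehicle cultures.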

[6] = NCI Yeast Anticancer Drug Screen. Data for the mlh1 rad18 strain (AID 175); conditions: S. cerevisiae mlh1 rad18 strain growth inhibition; at 50.0 µM; active compounds read high
How it was run: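 Cells of a genetically altered yeast strain, deficient in DNA damage repair, were treated with compound. Their growth was then compared with that of vehicle-treated cultures to give inhibition.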

Compound | growth inhibition [1] | growth inhibition [2] | growth inhibition [3] | growth inhibition [4] | growth inhibition [5] | growth inhibition [6]
CC(C)COS(=O)(=O)O | 19.2% | 6.65% | 20% | 24.9% | 15.2% | 27.1%
Clc1ccc(CSc2cnnc3c(Br)cccc23)c(Cl)c1 | -5.3% | -11.5% | -10.8% | -39.2% | 1.8% | 0.85%
O=C1CCC(=O)O1 | -8.6% | 17% | -11.7% | 6.45% | 3.95% | -51.9%
C=C(C)C(=O)OCCCCC | 8.7% | 5.15% | 4.45% | 6.65% | -3.55% | 2.95%
C/C(=N\Nc1ccc([N+](=O)[O-])cc1[N+](=O)[O-])C1(C)CC=CCC1C (stereo unspecified) | -3.9% | -3.35% | 0.4% | 6.05% | -1.7% | -1.45%
CCCCCCCCCCCCS(=O)(=O)CCC(=O)c1ccco1 | 29.4% | 20.1% | -6.8% | 9.3% | 6.55% | 7.6%
COc1ccc2c(c1)N(S(=O)(=O)c1ccc(C)cc1)C[C@@H]1c3cc(O)c(OCc4ccccc4)cc3O[C@H]21 | -8.95% | 7.9% | -7.8% | -6.8% | 2.4% | 15.6%
CCC(C(=O)O)c1ccc(-c2ccccc2)cc1 (stereo unspecified) | 24.6% | 24.1% | 19.1% | 23.1% | 24.4% | 9.5%
CC1C(O)C(c2ccccc2)(c2ccccc2)C(C)CN1C (stereo unspecified) | -5.65% | -4.95% | 4.15% | 4.65% | -2.6% | 3.45%
c1ccc(C(c2ccccc2)c2ccccc2)cc1 | -20.6% | -20.4% | -16.1% | -10.3% | -8.7% | -23.6%
Nc1ccc(C(=O)OCCN2CCN(CCOC(=O)c3ccc(N)cc3)CC2)cc1 | 28.9% | 13.4% | 12.6% | 16.2% | 1.6% | 28.4%
[Fe+2].[Fe+2].c1ccc2c(c1)-c1nc-2nc2[n-]c(nc3nc(nc4[n-]c(n1)c1ccccc41)-c1ccccc1-3)c1cc3c4nc5nc(nc6[n-]c(nc7nc(nc([n-]4)c3cc21)-c1ccccc1-7)c1ccccc61)-c1ccccc1-5 | -5.95% | -18.9% | -14.2% | -23% | 6.75% | 2.35%
CCOC(=O)CC(=O)Nc1cccc2sc3ncccc3c(=O)c12 | -35.4% | -52.6% | -4.25% | 15.4% | 0.7% | 0.2%
O=C(Nc1cc(Cl)c(Cl)cc1Cl)OCc1ccc2c(c1)OCO2 | -12.1% | -32.3% | -14.4% | 6.25% | -25.2% | -14.6%
c1ccc2c(C3CO3)c3ccc4ccccc4c3cc2c1 (stereo unspecified) | 99% (active) | 99.5% (active) | 99.5% (active) | 98.8% (active) | 99.2% (active) | 99.2% (active)
Cn1cnc(N2CCCC2)c(C#N)c1=S | 3.45% | -4.95% | -4.7% | -12.2% | 2.55% | 0.25%
C=Cc1ccc(-c2ccccc2)cc1 | 7.1% | -14.7% | -25.5% | -43.2% | -5.8% | -0.65%
Cc1nc(N)sc1C(=O)/C=C\c1ccc2c(c1)OCO2 | 21.4% | -3.2% | 23.4% | 10.3% | 5.2% | 35.4%
CC(=O)N1C(=O)NC(=O)C1(C)C | -7% | -29.9% | 6.65% | -18.5% | 1.5% | -7.15%
OC1c2ccccc2CC1Br (stereo unspecified) | -4.8% | -3.8% | -9.25% | -25.4% | 7.65% | -8.15%
NC(CCC(N)C(=O)c1ccccc1)C(=O)c1ccccc1 (stereo unspecified) | -12.2% | -7.75% | 4.35% | 6.8% | -8.8% | 11.7%

Compound | growth inhibition [1] | growth inhibition [2] | growth inhibition [3] | growth inhibition [4] | growth inhibition [5] | growth inhibition [6]
C=CN1C(=O)c2ccccc2C1=O | -12.8% | -12.4% | -8.95% | 6.3% | -6.5% | -24%
CC(C)(C)c1ccc(OCCOCCCl)c(Cl)c1 | 17.1% | 15.4% | 14.6% | -19.9% | 8.65% | 15.2%
CC(C)(C)C(=O)CC(=O)C(C)(C)C | -3.9% | -9.5% | 2.25% | -57.4% | -2.8% | -15.8%
O=C(c1ccccc1)C(O)(Cc1ccccc1)c1ccccc1 (stereo unspecified) | 1.9% | 17.2% | 20.8% | 22.8% | 14.4% | 12%
CC(=O)N[C@H](CO)[C@H](O)c1ccc([N+](=O)[O-])cc1 | -12.2% | 10.1% | 9% | -47.6% | 16.1% | 19.6%
C=CCOC(=O)c1c(Cl)c(Cl)c(Cl)c(Cl)c1C(=O)O | 18.4% | 7.85% | 29.1% | 25.9% | 14.1% | 23.9%
CCC(=O)C(=O)c1ccccc1 | -12.9% | -6.5% | -0.4% | -2.35% | -1.05% | 3.2%
c1ccc(-c2ccc(N=NN3CCCC3)cc2)cc1 | 0.75% | -5.6% | 14.3% | 6.4% | -6.15% | 8.1%
COC(=O)c1cc(O)c(C(=O)OC)s1 | 3.05% | -9.75% | -0.55% | -27.9% | 14.8% | 11.2%
CCC(CC)C(=O)NC | -4.25% | -5.2% | -3.5% | 2.2% | -0.85% | -1.8%
CCOC(=O)CCC(C#N)C(=O)OCC (stereo unspecified) | 0.45% | -3.9% | 9.3% | -10.2% | 27.6% | 6%
COCCOC(=O)c1ccccc1Cl | 23.7% | 15.6% | 16.3% | 8.8% | 7.1% | 22.4%
FC(F)(F)C(F)(F)C(F)(F)c1n[nH]c(C(F)(F)C(F)(F)C(F)(F)F)n1 | 12.8% | 15.1% | 33.4% | 2.95% | 18.5% | -0.1%
COc1cccc2c1N=c1c(Cl)c3c(c(Cl)c1O2)=Nc1c(OC)cccc1O3 | -17.9% | -1.45% | -0.25% | -13.9% | -8.5% | -20.4%
COc1cc(-c2ccc([NH2+][B-](F)(F)F)c(OC)c2)ccc1[NH2+][B-](F)(F)F | 21.7% | -2.05% | 37.3% | 29.1% | 9.1% | 18.9%
O=C(O)CNC(=O)C1(NC(=O)CNC(=O)OCc2ccccc2)CCCC1 (Cbz-Gly-[Ac5c]-Gly-OH) | 4.7% | 20.3% | 11.2% | -2.3% | -5.05% | 18.3%
COc1ccccc1NC(=O)N1CCN(c2cccc(C)c2)CC1 | 4.5% | -2.3% | 12.6% | -15.7% | 37.4% | -8.4%
CCC(=O)OCCC(C)C | 35.4% | 12.2% | 6.85% | -22.1% | 19.9% | 17.4%
C=CCNC(=O)C(=O)NCC=C | 3.65% | -16.2% | -11.2% | -24.6% | -8.25% | 2.1%
CN(C)C(=O)NC(=S)N(C)C | -4.05% | -10.3% | -9.85% | -13.2% | 4.05% | 4.95%
